hgDAF-12 ag – activates the H. glycines DAF-12 receptor ligand-binding domain. HEK293 GAL4-hgDAF12 UAS-luciferase reporter, agonist luminescence; normalized to butyrate control. activation, % at 6.8 µM. 370,000 tested, 1.8% active;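 active = activation above a cutoff set at the mean of all screened compounds plus 3 SD, cut at about 10% in these data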;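 also: 0% = DMSO wells and 100% = sodium butyrate wells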
DAX1 inh-1 – inhibitors of human orphan nuclear receptor DAX1 (NR0B1). 340,000 tested, 0.99% active. HEK293 Gal4-DAX1 luciferase reporter, luminescence. inhibition, % at 6.75 µM;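 active = inhibition above the mean over all tested compounds plus 3 SD, cut at about 4.2% in these data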;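 also: 0% = DAX1-transfected cells with DMSO and 100% = empty-vector control cells with DMSO; inhibition shows as a rise in luminescence from relieved DAX1 repression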
Target sequence (P51843 207-470 limits assumed): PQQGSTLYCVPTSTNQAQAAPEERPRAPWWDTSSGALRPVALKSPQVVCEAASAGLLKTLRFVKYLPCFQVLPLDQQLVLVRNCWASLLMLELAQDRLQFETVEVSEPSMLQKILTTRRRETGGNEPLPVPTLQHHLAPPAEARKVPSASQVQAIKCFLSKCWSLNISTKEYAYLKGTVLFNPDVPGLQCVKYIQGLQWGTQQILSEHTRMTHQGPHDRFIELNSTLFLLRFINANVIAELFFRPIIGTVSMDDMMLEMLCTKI
DAX1 inh-2 – blocks DAX1 repression of SF-1 activated StAR promoter; HEK293T StAR-luciferase reporter, SF-1/DAX-1 repression relief; inhibition, % at 6.8 µM; 370,000 tested, 1.1% active; AID 652010;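 active = inhibition above the mean over all tested compounds plus 3 SD, cut at about 3.6% in these data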;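 also: 0% = DAX-1 cells with DMSO and 100% = cells lacking DAX-1 with DMSO; higher inhibition means more luminescence from relief of DAX-1 repression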
ssDAF12 agonist – S. stercoralis DAF-12 activation, primary screen. HEK293 ssDAF-12/GRIP1 lit1-tk-luc reporter, luminescence; % of 3 µM dafachronic acid response. activation, % at 6.8 µM. AID 652126. 370,000 tested, 1% active;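 active = activation above the mean over all tested compounds plus 3 SD, cut at about 0.9% in these data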;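 also: 0% = DMSO-only wells and 100% = 3 µM delta7-dafachronic acid wells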
GAA850 FXN act – activators of GAA850 frataxin (FXN) promoter | HEK293 lucGAA850 FXN promoter luciferase reporter, 24 h; percent of 10 µM SAHA response | 360,000 tested, 0.56% active | AID 540364 | activation, % at 6 µM;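 active = activation above the average of all compounds screened plus 3 SD, cutoff fixed separately per campaign, cut at about 7.5% in these data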;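 also: 0% = DMSO wells and 100% = 10 µM SAHA wells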
hcDAF-12 act – activates DAF-12 receptor from parasite H. contortus; HEK293 hcDAF-12 lit1-tk-luc reporter, luminescence; 0% DMSO, 100% Δ7-dafachronic acid; activation, % at 6.8 µM; 370,000 tested, 1.4% active; AID 652067;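 active = activation above the mean of all tested compounds plus 3 SD, cut at about 5.5% in these data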;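 also: 100% = response to 3 µM Δ7-dafachronic acid high control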
LXRb hcDAF ctr – activates human LXR-beta, counter-screen for hcDAF-12 agonists; shares compounds with hcDAF-12 act; HEK293 Gal4-LXR tk-luc reporter, luminescence, 24 h; normalized: DMSO 0%, positive control 100%; activation, % at 6.8 µM; 3,400 tested, under 10 active; AID 743027;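 active = mean percent activation of the reporter above a cutoff set as the average over tested compounds plus their standard deviation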
Target sequence (P55055 whole entry, looked up, the tested form may be a part): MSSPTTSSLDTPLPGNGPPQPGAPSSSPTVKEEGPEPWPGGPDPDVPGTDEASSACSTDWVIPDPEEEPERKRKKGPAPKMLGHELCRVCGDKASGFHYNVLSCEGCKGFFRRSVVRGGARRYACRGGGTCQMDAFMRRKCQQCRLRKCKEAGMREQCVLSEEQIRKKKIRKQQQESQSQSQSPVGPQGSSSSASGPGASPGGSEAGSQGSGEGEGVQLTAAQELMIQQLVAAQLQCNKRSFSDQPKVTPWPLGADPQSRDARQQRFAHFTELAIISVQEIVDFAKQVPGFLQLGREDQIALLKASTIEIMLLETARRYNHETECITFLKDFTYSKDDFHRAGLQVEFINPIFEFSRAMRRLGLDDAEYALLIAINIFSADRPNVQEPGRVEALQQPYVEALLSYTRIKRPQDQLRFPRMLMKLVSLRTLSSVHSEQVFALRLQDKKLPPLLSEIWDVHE
hcDAF12 conf – confirmation of H. contortus DAF-12 agonists; shares compounds with hcDAF-12 act; HEK293 hcDAF-12 lit1-tk-luc reporter, luminescence; % of Δ7-dafachronic acid response; activation, % at 6.8 µM; 3,400 tested, 61% active; AID 743032;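 active = mean activation across triplicate tests above the threshold derived from the earlier primary screen, cut at about 5.5% in these data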;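 also: 0% = DMSO only wells and 100% = 3 µM Δ7-dafachronic acid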
Numbers without * were called inactive. In the library only some 4.5% were active in any assay of this set; here they are far more common.

O=C(NCCc1c[nH]c2ccccc12)OCc1cn(Cc2cccc(Cl)c2)nn1 was read as hgDAF-12 ag 6.6, DAX1 inh-2 0.5, ssDAF12 agonist -1.2, hcDAF-12 act 6.6*, LXRb hcDAF ctr -0.4 and hcDAF12 conf -0.8.
Screening O=C(O)C[C@@H](CNC(=O)COc1ccc2ccc(=O)oc2c1)c1ccc(Cl)cc1 returned hgDAF-12 ag -0.2, DAX1 inh-1 0.6, DAX1 inh-2 0.5, ssDAF12 agonist -1.4, GAA850 FXN act 0.1 and hcDAF-12 act 2.9.
COC(=O)C12C=C3CC(C4CC4)=C3C(=O)N1Cc1[nH]c3ccccc3c1C2 (stereo not given) was read as hgDAF-12 ag 0.2, DAX1 inh-2 -1.7, ssDAF12 agonist -0.3 and hcDAF-12 act 4.2.
For N#CCC[C@@H]1CC[C@]2(CCCN(S(=O)(=O)C3CCCCC3)C2)O1 the results were hgDAF-12 ag 0.9, DAX1 inh-2 0.0, ssDAF12 agonist -1.1 and hcDAF-12 act -0.4.
For COCCN(C(=O)COC(=O)c1ccc(-c2ccccc2)cc1)c1c(N)n(Cc2ccccc2)c(=O)[nH]c1=O the results were hgDAF-12 ag -1.9, DAX1 inh-1 -0.4, DAX1 inh-2 -2.1, ssDAF12 agonist -0.9, GAA850 FXN act 0.6 and hcDAF-12 act -0.3.
`CCCC#Cc1ccc2c(c1)COc1c3ccccc3nn1-2` gave hgDAF-12 ag 16.9*, DAX1 inh-1 5.5*, DAX1 inh-2 4.1*, ssDAF12 agonist 2.6*, GAA850 FXN act 1.0, hcDAF-12 act 10.8*, LXRb hcDAF ctr 2.0 and hcDAF12 conf 12.1*.
`COC(=O)c1cn(CCOc2ccccc2)c2ccccc12` gave hgDAF-12 ag 5.9, DAX1 inh-1 1.2, DAX1 inh-2 1.0, ssDAF12 agonist 1.3*, GAA850 FXN act 1.0, hcDAF-12 act 6.7*, LXRb hcDAF ctr 0.2 and hcDAF12 conf 3.2.
Screening N#C/C(=C\c1c(Cl)cccc1Cl)c1nc2ccccc2o1 returned hgDAF-12 ag 0.7, DAX1 inh-1 0.1, DAX1 inh-2 -0.6, ssDAF12 agonist -1.3, GAA850 FXN act 0.1, hcDAF-12 act 6.6*, LXRb hcDAF ctr -0.4 and hcDAF12 conf 0.1.
Screening Cc1ccc(-c2nc3cc(C)c(Br)c(C)n3c2CC2CCCCC2)cc1 returned hgDAF-12 ag 6.9, DAX1 inh-2 1.5, ssDAF12 agonist 1.7*, hcDAF-12 act 7.7*, LXRb hcDAF ctr -0.2 and hcDAF12 conf 3.7.
Screening Cc1cnc(-c2nnc(N(C)C(=O)c3cccnc3)s2)cn1 returned hgDAF-12 ag 0.1, DAX1 inh-1 0.3, DAX1 inh-2 0.2, ssDAF12 agonist -0.1, GAA850 FXN act 2.7 and hcDAF-12 act 0.3.
For COc1ccc(Nc2nc(-c3ccccc3)c3ccccc3n2)cc1 the results were hgDAF-12 ag 0.0, DAX1 inh-1 0.5, DAX1 inh-2 0.3, ssDAF12 agonist -0.7, GAA850 FXN act 0.8 and hcDAF-12 act 1.7.
`COc1ccc(S(=O)(=O)NCc2ccncc2)cc1NC(=O)c1ccccc1` gave hgDAF-12 ag -6.2, DAX1 inh-1 -2.2, DAX1 inh-2 -7.5, ssDAF12 agonist -1.6, GAA850 FXN act 1.9 and hcDAF-12 act -3.4.
Cc1ccc(CONC(=O)c2ccc(Cl)cc2)cc1 was read as hgDAF-12 ag 6.4, DAX1 inh-1 1.4, DAX1 inh-2 1.5, ssDAF12 agonist -0.8, GAA850 FXN act 0.3 and hcDAF-12 act 0.9.
Screening Fc1cccc(Cc2c(C3CCCCC3)nc3c4ccccc4ccn23)c1 returned hgDAF-12 ag 10.4, DAX1 inh-2 3.4, ssDAF12 agonist 0.9, hcDAF-12 act 8.6*, LXRb hcDAF ctr 0.1 and hcDAF12 conf 4.9.
COc1ccc(CCn2c(C)cc(C(=O)COC(=O)c3ccc(O)cc3O)c2C)cc1 was read as hgDAF-12 ag -1.1, DAX1 inh-1 -0.1, DAX1 inh-2 -4.5, ssDAF12 agonist -1.4, GAA850 FXN act 0.3 and hcDAF-12 act -1.8.
For Cc1cnc(C(=O)OCC(=O)Nc2cc(Cl)ccc2C#N)cn1 the results were hgDAF-12 ag 3.4, DAX1 inh-1 0.9, DAX1 inh-2 -1.3, ssDAF12 agonist 0.4, GAA850 FXN act 0.5, hcDAF-12 act 6.6*, LXRb hcDAF ctr -0.2 and hcDAF12 conf 4.2.
`CCOC(=O)c1c(C)[nH]c(C(=O)OCCOc2ccc(Cl)cc2)c1C` gave hgDAF-12 ag -2.8, DAX1 inh-1 1.3, DAX1 inh-2 -0.2, ssDAF12 agonist -1.5, GAA850 FXN act 3.4 and hcDAF-12 act 1.5.
Screening CCOC(=O)c1cc2ccc3ccccc3c2s1 returned hgDAF-12 ag 10.8*, DAX1 inh-1 2.8, DAX1 inh-2 2.0, ssDAF12 agonist 1.3*, GAA850 FXN act 6.2, hcDAF-12 act 7.2*, LXRb hcDAF ctr 1.1 and hcDAF12 conf 11.4*.
For CSc1ccccc1C(=O)Nc1nc2ccccc2c(=O)[nH]1 the results were hgDAF-12 ag 4.2, DAX1 inh-1 1.1, DAX1 inh-2 0.1, ssDAF12 agonist -1.0, GAA850 FXN act 3.9 and hcDAF-12 act -0.2.
For COc1ccc(CNC2CCC23CCC(C)CC3)cc1OC (stereo not given) the results were hgDAF-12 ag -0.7, ssDAF12 agonist -1.2 and hcDAF-12 act -0.9.
`CC(C)c1ccc2c(c1)C1Cc3ccccc3C1N2` (stereo not given) gave hgDAF-12 ag 6.1, DAX1 inh-1 3.2, DAX1 inh-2 1.1, ssDAF12 agonist -0.5, GAA850 FXN act 3.0, hcDAF-12 act 7.8*, LXRb hcDAF ctr 0.5 and hcDAF12 conf 4.8.
`CN(C)c1oc(/C=C/c2ccccc2)nc1C#N` gave hgDAF-12 ag 8.2, DAX1 inh-1 1.6, DAX1 inh-2 1.6, ssDAF12 agonist 0.1, GAA850 FXN act 6.3, hcDAF-12 act 6.7*, LXRb hcDAF ctr 0.7 and hcDAF12 conf 5.5.
Screening O=C(Nc1nnc(-c2ccccc2)s1)c1ccc(F)cc1 returned hgDAF-12 ag 2.8, DAX1 inh-1 0.0, DAX1 inh-2 -0.2, ssDAF12 agonist -1.1, GAA850 FXN act 4.6, hcDAF-12 act 6.7*, LXRb hcDAF ctr 0.2 and hcDAF12 conf 2.1.

High-throughput results as filed in PubChem.
